MITF TRPM1 HTS: MITF TRPM1 promoter activation in melanoma cells | 300,000 tested, 0.75% active | activation, % at 12.5 µM | SK-MEL-5 TRPM1-promoter luciferase, 24 h; % of positive control, neutral wells = 0 | AID 588334;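 active means mean activation of at least 80% with every replicate also reaching 80%; inconclusive means mean reaches 80% but some replicate falls short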
F508del corr: CFTR F508del correction in bronchial cells. CFBE cells, YFP halide quenching; stimulated with forskolin plus potentiator P3; % fluorescence drop versus neutral controls. activity (quench increase), % at 7.58 µM. 350,000 tested, 0.36% active;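 active means mean added fluorescence quench of at least 8% versus neutral control, with both replicates also reaching 8%; inconclusive means only one of the mean or replicate conditions met; inactive means mean below 8% and not both replicates reaching 8%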;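 further: cells transiently co-express mutant CFTR-F508del with the halide-sensitive YFP; corrector assay measuring rescue of mutant channel to the surface after 24 h compound exposure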
GSIS activator: GLuc luminescence reporter in INS-1E cells, primary screen for activators of glucose-dependent secretion of insulin | INS-1E GLuc reporter insulin secretion, 2-3 h | AID 743287 | 370,000 tested, 0.61% active | activation, % at 16.6 µM;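 active means lowest replicate activation of at least 40%, so every replicate reaches that level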
Wnt bcat act: activates Wnt/beta-catenin signaling in a reporter cell assay. activator, plate reader. activation, % at 9.35 µM. 300,000 tested, 1.2% active. AID 743398; in the data active means activation above about 30%, passing the limit was not always enough; inconclusive means no clear call, values can overlap the other calls
Env fusion inh: inhibitors of HIV Env-mediated cell fusion. HeLa-JRFL Env/CEM21 cell fusion, luciferase. inhibition, % at 12.3 µM. AID 651610. 360,000 tested, 1.1% active;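 active means mean replicate inhibition score of at least 50 and every replicate individually at or above 50; inconclusive means only one of the two criteria met; inactive means mean below 50 and not all replicates reaching 50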
Large screens that a line does not name were inactive; [ ] = dose if it differs, or a comment. The list is not random: actives were taken first. Their share in the collection is about 2.7%.

CN1c2ccccc2N(C)C1c1ccc2c(c1)OCO2	Env fusion inh 63 (no result: MITF TRPM1 HTS, F508del corr, GSIS activator, Wnt bcat act)
Cc1c(C(=O)Nc2cccc(F)c2)cnn1-c1ccccc1	MITF TRPM1 HTS 109
O=c1[nH]c(/C=C/c2ccc(OC(F)F)cc2)nc2c1cnn2-c1ccccc1	GSIS activator 85.1 (no result: F508del corr)
CCC(=O)N(C)C[C@H]1Oc2ncc(-c3ccccc3F)cc2C(=O)N([C@H](C)CO)C[C@H]1C	none (no result: MITF TRPM1 HTS, Wnt bcat act)
Cc1ccc(C(CC(=O)O)NC(=O)c2ccc(S(=O)(=O)N3CC(C)OC(C)C3)cc2)cc1 (stereo not given)	GSIS activator 58 (no result: Env fusion inh)
O=C(CCn1ccc2cc(S(=O)(=O)N3CCCC3)ccc21)NCc1cccc(F)c1	GSIS activator 44
CC(C)N(Cc1nccn1C)C(=O)CCc1nnc(CCCc2ccccc2)o1	Wnt bcat act 69.0
CCCCN(C=O)c1c(CC)nc2c(OCc3ccc(C(F)(F)F)cc3)cccn12	none (no result: MITF TRPM1 HTS)
CO[C@@]12[C@H](COC(N)=O)C3=C(C(=O)C(C)=C(N)C3=O)N1C[C@@H]1N[C@@H]12	none
Cc1ccc(S(=O)(=O)Nc2ccc3c(c2)CC(=O)N([C@@H](C)CO)C[C@@H](C)[C@@H](CN(C)Cc2ccc(Cl)c(Cl)c2)O3)cc1	F508del corr 11 (no result: MITF TRPM1 HTS, Wnt bcat act)
CCN(C(=O)C1CCN(c2nc(-c3ccc(OC)cc3)no2)CC1)c1ccc(OC)cc1	Env fusion inh 60 (no result: MITF TRPM1 HTS)
CC(C)CCOC(=O)C1C(c2ccccc2)C(C(=O)O)C1c1ccccc1 (stereo not given)	Wnt bcat act 43 (no result: F508del corr, GSIS activator)
C[C@@H]1CCCCO[C@@H](CN(C)Cc2ccncc2)[C@H](C)CN([C@H](C)CO)C(=O)c2cc(NC(=O)c3ccccc3)ccc2O1	none (no result: MITF TRPM1 HTS, Wnt bcat act)
COc1ccc(S(=O)(=O)Nc2ccc3c(c2)C(=O)N([C@H](C)CO)C[C@@H](C)[C@@H](CN(C)S(=O)(=O)c2ccc(F)cc2)OCCCC[C@H](C)O3)cc1	none (no result: MITF TRPM1 HTS, Wnt bcat act)
CCOC(=O)C1=C2c3cc(OC)c(OC)cc3CC(C)(C)N2C(=O)C1=O	GSIS activator 44.9 (no result: F508del corr)
COc1cccc(CNC(=O)C[C@@H]2CC[C@@H](NC(=O)C3CC3)[C@H](CO)O2)c1	none (no result: MITF TRPM1 HTS, Wnt bcat act)
COc1cc(/C=N/NC(=O)c2ccncc2)ccc1OCC(=O)Nc1ccccc1	MITF TRPM1 HTS 99.0
CO[C@@H]1CN(C)C(=O)c2ccc(NS(=O)(=O)c3ccc(Cl)cc3)cc2OC[C@@H](C)N(C(=O)Cc2cccnc2)C[C@H]1C	none (no result: MITF TRPM1 HTS, Wnt bcat act)
COC(=O)c1ccccc1-c1c2ccc(=N)cc-2oc2cc(N)ccc12	F508del corr 62
COc1ccc(NC(=O)c2cnn(-c3ccccc3)c2C)cc1	none (no result: MITF TRPM1 HTS, GSIS activator)
C[C@@H]1CN([C@H](C)CO)C(=O)CCCn2cc(nn2)CO[C@@H]1CN(C)C(=O)Nc1ccc(C(F)(F)F)cc1	none (no result: MITF TRPM1 HTS, Wnt bcat act)
CC(C)CC(NC(=O)c1ccc(Cl)cc1)C(=O)OCC(=O)c1ccc2c(c1)NC(=O)CO2 (stereo not given)	GSIS activator 460.6 (no result: F508del corr, Wnt bcat act, Env fusion inh)
CCc1c(C)nc2cc(-c3cccc(Br)c3)[nH]n2c1=O	Wnt bcat act 36.3 (no result: MITF TRPM1 HTS)
CCNC(=O)NC(=O)C(C)OC(=O)c1oc2ccccc2c1CSC1CCCCC1 (stereo not given)	GSIS activator 108 (no result: F508del corr, Wnt bcat act, Env fusion inh)
C[C@H]1CN([C@@H](C)CO)C(=O)Cc2cc(NC(=O)Cc3cn(C)c4ccccc34)ccc2O[C@H]1CN(C)S(=O)(=O)c1ccccc1	Env fusion inh 67.1[16.7 µM] (no result: MITF TRPM1 HTS, Wnt bcat act)
Cc1cc2nc(C3CCCN(C(=O)NCc4ccccc4)C3)[nH]c2cc1C (stereo not given)	Wnt bcat act 46 (no result: F508del corr, GSIS activator)
O=C(O)c1ccccc1/C=N/NC(=O)C1CCCCC1	none
c1ccc2c(c1)ncn2-c1ncnc2sc3c(c12)CCCC3	none (no result: F508del corr, GSIS activator)
O=C(Nc1ccc2c(c1)CCC2)C1CCCN(c2ncccn2)C1 (stereo not given)	MITF TRPM1 HTS 85.7 (no result: F508del corr, Wnt bcat act)
C[C@@H]1CCCCO[C@@H](CN(C)Cc2ccncc2)[C@@H](C)CN([C@H](C)CO)C(=O)c2cc(NS(=O)(=O)c3cn(C)cn3)ccc2O1	none (no result: MITF TRPM1 HTS, Wnt bcat act)
O=C(COc1ccccc1)Nc1cccc(-c2nc3cc4ccccc4cc3[nH]2)c1	MITF TRPM1 HTS 106 (no result: F508del corr, Wnt bcat act)
COc1ccc(C)cc1Cn1nnc2ccccc21	none
CCCN1C[C@H](C)[C@H](OC)CN(C)C(=O)c2ccc(NS(=O)(=O)c3ccccc3)cc2OC[C@@H]1C	none (no result: MITF TRPM1 HTS, Wnt bcat act)
CCC(C)(C)c1ccc2c(c1)C(=O)c1ccccc1C2=O	Wnt bcat act 39 (no result: F508del corr)
Cc1ccc(NC(=S)NC(=O)c2cccs2)cc1F	MITF TRPM1 HTS 93 (no result: Env fusion inh)
O=C(C[C@H]1C[C@H]2c3cc(NC(=O)C4CCC4)ccc3O[C@H]2[C@@H](CO)O1)NCc1cc(F)ccc1F	none (no result: MITF TRPM1 HTS, Wnt bcat act)
O=C(c1ccccc1)c1cnc(-c2ccc(Cl)cc2)s1	Wnt bcat act 40 (no result: MITF TRPM1 HTS, F508del corr, GSIS activator)
Cc1nnc(NC(=O)c2cccc(S(=O)(=O)N3CCCC3)c2)s1	none
O=C(O)C1CCCCC1C(=O)NCc1ccccc1 (stereo not given)	none (no result: MITF TRPM1 HTS, F508del corr, GSIS activator, Wnt bcat act)
COc1cccc(C#Cc2ccc3c(c2)O[C@@H](CN(C)C(=O)c2ccccn2)[C@H](C)CN([C@@H](C)CO)S3(=O)=O)c1	F508del corr 9.8 (no result: MITF TRPM1 HTS, Wnt bcat act)
CCCNC(=O)NC[C@H]1[C@H](c2ccc(C3=CCCC3)cc2)[C@@H](CO)N1C(C)=O	none (no result: MITF TRPM1 HTS, Wnt bcat act, Env fusion inh)
N#CC(C#N)=C1C=C2C=C(N3CCOCC3)CCC2CC1 (stereo not given)	F508del corr 69.9 (no result: GSIS activator)
CC1CCc2c(C(=O)Nc3ccccn3)csc2C1 (stereo not given)	Wnt bcat act 52
O=C(Nc1cc(F)ccc1F)N[C@H]1C=C[C@H](CC(=O)N2CCc3ccccc3C2)O[C@@H]1CO	none (no result: MITF TRPM1 HTS, Wnt bcat act)
Oc1c(C2=NCCNC(C(F)(F)F)=C2)ccc2ccccc12	MITF TRPM1 HTS 87
Cc1sc2ncnc(SCC(=O)c3cccs3)c2c1C	Wnt bcat act 38 (no result: F508del corr, GSIS activator)
COc1ccc(NC(=O)Nc2ccc3c(c2)C(=O)N([C@@H](C)CO)C[C@@H](C)[C@H](CN(C)Cc2ccccc2)OCCCC[C@@H](C)O3)cc1	none (no result: MITF TRPM1 HTS, Wnt bcat act)
CN1CCN(C(=O)C[C@@H]2C[C@H]3c4cc(NC(=O)Nc5ccccc5F)ccc4O[C@H]3[C@H](CO)O2)CC1	none (no result: MITF TRPM1 HTS, Wnt bcat act)
CN1CC(c2ccccc2Cl)C2(COc3ccccc3C2=O)C12C(=O)Nc1ccccc12 (stereo not given)	Env fusion inh 78 (no result: F508del corr, GSIS activator)
Cc1[nH]n(-c2ccccc2)c(=O)c1N=Nc1cccc(C(=O)O)c1	Env fusion inh 58
Cc1cc(C(F)F)n2ncc(C(=O)NCc3ccc(F)cc3)c2n1	GSIS activator 44
COc1ccc2[nH]c3c(c2c1)CCC/C3=N\N	none (no result: MITF TRPM1 HTS)
Cc1nc(NCc2ccc3c(c2)OCO3)c2nnn(Cc3ccccc3)c2n1	GSIS activator 50 (no result: F508del corr, Wnt bcat act)
CSc1cccc(NC(=O)C2CCCN2S(=O)(=O)c2ccc(Br)s2)c1 (stereo not given)	Env fusion inh 60 (no result: F508del corr, GSIS activator, Wnt bcat act)
COC(=O)C1(C(=O)OC)C[C@H](c2ccc(OC)cc2)N(Cc2ccccc2OC)[C@@H]1c1ccccc1	Env fusion inh 84.7 (no result: MITF TRPM1 HTS)
C[C@@H]1CN([C@@H](C)CO)C(=O)c2cc(NC(=O)CCC(F)(F)F)ccc2O[C@H]1CN(C)Cc1ccc(-c2ccccc2)cc1	none (no result: MITF TRPM1 HTS, Wnt bcat act, Env fusion inh)

Source: PubChem
